Measured values taken from PubChem BioAssay AID504700 (The Scripps Research Institute Molecular Screening Center, 2011).
Screen size: about 340,000 compounds; about 270 (0.079%) were called active. The sample as a whole holds a higher share of actives than the screen did. A number with no mark means an inactive call.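 How the source made its calls: active means activation above a cutoff set at the mean over all compounds plus 3 SD (cut at about 18% in these data); inactive means the rest.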

The compounds below were run against cAMP-dependent protein kinase catalytic subunit beta (Homo sapiens) + cAMP-dependent protein kinase type II-beta regulatory subunit (Homo sapiens) (UniProt P22694+P31323) (assay: compounds dissociating PKAc from R2B subunit – biochemical, fluorescence polarization, Cy5-IP20, human, primary screen (AID 504700;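 further: higher means more holoenzyme dissociation and a rise in polarization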)). Settings: PKA-R2B holoenzyme dissociation, at 11.4 µM, active compounds read high, 0% DMSO only, 100% 113 µM cGMP, R2B truncated from residue 108, S112A mutant.
Sequence of cAMP-dependent protein kinase catalytic subunit beta (Homo sapiens) + cAMP-dependent protein kinase type II-beta regulatory subunit (Homo sapiens) (P31323 whole entry, looked up, other chains not shown, the tested form may be a part): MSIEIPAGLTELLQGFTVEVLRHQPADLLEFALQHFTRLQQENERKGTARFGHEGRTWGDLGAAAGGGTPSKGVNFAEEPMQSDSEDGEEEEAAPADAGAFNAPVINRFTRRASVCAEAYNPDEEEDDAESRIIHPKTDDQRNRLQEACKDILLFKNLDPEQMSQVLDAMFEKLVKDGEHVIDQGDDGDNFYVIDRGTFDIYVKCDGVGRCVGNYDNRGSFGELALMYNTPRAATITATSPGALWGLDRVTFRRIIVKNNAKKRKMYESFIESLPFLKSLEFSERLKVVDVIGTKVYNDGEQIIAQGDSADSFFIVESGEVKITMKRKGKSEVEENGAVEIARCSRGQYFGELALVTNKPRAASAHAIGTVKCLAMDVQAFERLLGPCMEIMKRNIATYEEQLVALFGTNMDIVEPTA

Compound	activation
COc1ncnc2c1ncn2CCCNCCN1CCOCC1	4.38%
Cc1cc2c3ccccc3[nH]c(=O)n2n1	-8.33%
CCOC(=O)c1c(C)[nH]c(C)c1C(=O)COC(=O)/C=C/c1cccc([N+](=O)[O-])c1	-7.22%
CC1(C)CC(=O)C=C(c2ccc(COC(=O)c3cc(F)cc(F)c3)cc2)C1=O	4.64%
C[C@@H]1CN([C@H](C)CO)C(=O)CCCn2nncc2CO[C@@H]1CN(C)C(=O)OCc1ccccc1	-4.31%
C=CCOc1ccccc1CNn1c(C)n[nH]c1=S	10.7%
CCCc1c(C)nc2scc(-c3ccc(Cl)cc3)n2c1=O	-2.72%
CSc1ncccc1C(=O)N1CCCC(Nc2ccc(F)c(F)c2)C1 (stereo not drawn)	-3.17%
CCOc1ccc(S(=O)(=O)NCCC(=O)NNC(=O)c2ccc(F)cc2)cc1	-0.05%
Cc1ccc([C@H]2C[C@H](O)[C@@H](n3cc(COC(=O)c4ccccc4)nn3)CN2C(=O)C2CCCCC2)cc1	-12.7%
O=c1[nH]c2ccccc2n1C1CCN(CCOc2ccccc2)CC1	-11%
CCCCN(C(C)=O)c1ccc2c(c1)C1CC2CCN1Cc1ccccc1 (stereo not drawn)	2.7%
COc1cccc(C(=O)Nc2ccc3nc4n(c(=O)c3c2)CCCCC4)c1	-0.66%
COc1ccc([N+](=O)[O-])cc1NC(=O)C(C)OC(=O)C1c2ccccc2Oc2ccccc21 (stereo not drawn)	-4.93%
COc1ccc(NC2CCCN(C(=O)c3ccccc3-c3ncc[nH]3)C2)cc1 (stereo not drawn)	-6.86%
COc1ccc(S(=O)(=O)N2CCCCC2)cc1C(=O)NC1CCS(=O)(=O)C1 (stereo not drawn)	-9.4%
CC(=O)c1ccc(OCC(=O)N(C)C2CCS(=O)(=O)C2)cc1 (stereo not drawn)	-5.08%
COC(=O)c1ccccc1N=NNc1ccc([N+](=O)[O-])cc1	7.66%
COc1ccc(OC)c(NC(=O)C2CCCN2S(=O)(=O)c2ccc3c(c2)CC(C)N3C(C)=O)c1 (stereo not drawn)	-3.21%
CC1=C(C(=O)N(C)C)CC(CC(=O)NCCN2CCOCC2)C(=O)N1Cc1ccccc1 (stereo not drawn)	10.5%
CC(OC(=O)c1cccc(S(=O)(=O)N2CCOCC2)c1)C(=O)NCC1CCCCC1 (stereo not drawn)	12.7%

Compound	activation
O=C(CCc1ccc(O)cc1)NN=Cc1cc(Br)ccc1O	-5.67%
CC(C)N=C1CCCC1C(=S)SSC(=S)C1CCCC1=NC(C)C (stereo not drawn)	-0.99%
O=C(c1ncn2c1c(=O)[nH]c1ccccc12)N1CCc2ccccc2C1	0.26%
CCCCCCNC(=O)O[C@H]1CN(C(=O)OC(C)C)N(C(=O)OC(C)C)[C@@H]2CN(S(=O)(=O)c3ccc(C)cc3)C[C@]12O	-13.6%
CC1(C)CC(=O)C=C(c2ccccc2CO)C1=O	-3.08%
COc1ccccc1-c1n[nH]nc1C1=CC(=O)CC(C)(C)C1	-8.69%
COc1cccc(Nc2nnc(SCC(=O)N3CC(=O)Nc4ccccc43)s2)c1	-4.91%
Cc1sc2ncnc(SCC(=O)NC3CCS(=O)(=O)C3)c2c1C (stereo not drawn)	-9.19%
Cc1cc(/C=C2/SC(=O)N(CC(=O)N3CCCC3)C2=O)c(C)n1C	2.6%
CC1(C)CN(CCc2ccccc2)C(=O)[C@H]1CC(=O)Nc1ccc(Br)cc1	-0.64%
O=Nc1c(O)cc(O)c2ccccc12	-0.7%
CC(=O)Nc1c(-c2ccc(C)cc2)nc2ccc(Cl)cn12	-8.99%
Cc1ccc(S(=O)(=O)N2CCCCC2)cc1NC(=O)CCNC(=O)c1ccccc1Cl	16.1%
CC1=C(C(=O)N2CCOCC2)CC(CC(=O)NCc2ccco2)C(=O)N1Cc1ccc(F)cc1 (stereo not drawn)	-2.68%
Cc1[nH]c2ccccc2c1C(=O)C(=O)NCc1nnnn1-c1cccc(F)c1	-2.65%
COc1ccc(CC(NC(C)=O)C(=O)NC2CCN(C(=O)c3ccc(Cl)cc3)CC2)cc1 (stereo not drawn)	19.4% (active)
O=S1(=O)CCN(Cc2ccccc2)CC1	-1.42%
C[C@H]1Cn2cnc(C(=O)N[C@@H](Cc3c[nH]c4ccccc34)C(=O)OC(C)(C)C)c2C(=O)N1	-2.27%
O=C(c1cccs1)N1C[C@H](n2cc(C3CC3)nn2)[C@@H](O)C[C@@H]1c1ccccc1	5.94%
CC(C)(C)c1nnc(N/N=C/c2ccc(O)cc2)n(N)c1=O	21.1% (active)
CCc1cc(-c2nnn(CCC3COCCO3)c2CC)ccc1-c1cn(Cc2ccc3ccccc3c2)nn1 (stereo not drawn)	2.92%

Compound	activation
C/C(COc1ccccc1)=N\NC(=O)c1nnn(-c2nonc2N)c1-c1ccc(C)cc1	-17.1%
O=C(OCc1cn([C@@H]2C[C@H](c3ccc(Cl)cc3)N(Cc3cccs3)C[C@H]2O)nn1)c1ccccc1	-14.6%
C[C@@H]1CN([C@H](C)CO)C(=O)c2cc(Br)cnc2O[C@@H]1CN(C)Cc1cncnc1	2.5%
COc1ccc(-n2c(-c3ccc(Cl)cc3)n[nH]c2=S)c(OC)c1	13%
Cc1cc(C)c2cc(C#N)c(N3CCNCC3)nc2c1	5.23%
CCOC(=O)c1cc(-c2sc(NC(=O)c3ccccc3)nc2C)n(Cc2ccccc2)n1	-0.16%
CN(Cc1ccccc1)C(=O)CCC1CCN(C(=O)c2ccco2)CC1	2.88%
COc1ccccc1C1SCCN1C(=O)c1ccc([N+](=O)[O-])cc1 (stereo not drawn)	0.16%
CC1=C(C(=O)N2CCOCC2)CC(CC(=O)NCC2CCCCC2)C(=O)N1Cc1ccc(F)cc1 (stereo not drawn)	-0.55%
COc1ccc(-c2ccc3[nH]c4c(c3c2)CCN2C[C@H]3[C@H](C)ON(C)[C@H]3C[C@@H]42)cc1	-1.96%
c1ccc(CNCc2ccc(CNCc3ccccc3)cc2)cc1	-1.27%
CCC(Oc1ccccc1)C(=O)OCC(=O)Nc1c(C)nn(-c2ccccc2)c1C (stereo not drawn)	-5.13%
CC1(C2CC2)NC(=O)N(CC(=O)N2CCN(c3ccccc3F)CC2)C1=O (stereo not drawn)	1.69%
COc1cc(NC(=O)C2=C(C)OCCS2)c(Cl)cc1C(=O)NCCCN1CCCC(C)C1 (stereo not drawn)	-6.54%
C[C@H]1CN([C@@H](C)CO)C(=O)c2cc(C3=CCCCC3)cnc2O[C@@H]1CN(C)C(=O)Cc1ccccc1	4.23%
O=C(CC(CC(=O)c1ccccc1)c1ccco1)c1ccccc1	-2.04%
Cc1ccccc1NC(=O)Cc1nc(COC(=O)C(C)(C)Oc2ccc(Cl)cc2)cs1	3.15%
Nc1cccc(OCCCCCOc2cccc(N)c2)c1	5.43%
COc1ccc(-c2cnc3c(c2)C(=O)N([C@H](C)CO)C[C@@H](C)[C@H](CN(C)Cc2ccccc2)O3)cc1	5.52%
COc1cccc(OCC(=O)NCCS(=O)(=O)N2CCN(c3ccccc3)CC2)c1	0.99%
C[C@H]1Cn2cnc(C(=O)N[C@H](C)c3ccccc3)c2C(=O)N1	1.6%

Compound	activation
Cc1ccccc1-c1ccc2c(c1)O[C@@H](CN(C)Cc1ccc(C(=O)O)cc1)[C@@H](C)CN([C@H](C)CO)S2(=O)=O	1.68%
COc1ccc(C(=O)OCC(=O)Nc2cc(C)on2)cc1F	1.88%
O=C(Nc1cc(F)ccc1F)c1ccc2c(=O)n3c(nc2c1)CCC3	0.72%
N#CC1(Nc2ccc3c4c(cccc24)CC3)CCCCC1	-2.43%
C[C@@H]1CN([C@@H](C)CO)C(=O)c2cc(Br)cnc2O[C@H]1CN(C)Cc1ccc(-c2ccccc2)cc1	1.42%
CCOc1ccc(NS(=O)(=O)c2ccc(C(=O)NCC3CCCO3)cc2)cc1 (stereo not drawn)	-2.2%
CC(C)[C@H](NC(=O)c1ccccc1F)C(=O)Nc1cccc(S(=O)(=O)N2CCOCC2)c1	4.82%
Cc1nn(Cc2ccccc2)c(C)c1C(=O)NCCN1C(=O)S/C(=C\c2ccc(F)cc2)C1=O	-11.8%
CCOc1cc(/C=N/NC(=O)c2ccncc2)cc(Br)c1O	-1.34%
O=C(C[C@H]1C[C@@H]2c3cc(NC(=O)C4CCC4)ccc3O[C@@H]2[C@H](CO)O1)NC1CCCCC1	-4.88%
C[C@@H]1Cn2cnc(C(=O)Nc3ccc(CNC(=O)OC(C)(C)C)cc3)c2C(=O)N1	-0.19%
COc1cccc(OC)c1C(=O)N1CCN(Cc2ccccc2F)CC1	-3.43%
CCC1NC(=O)c2cccnc2-n2c1nc1ccc(C)cc1c2=O (stereo not drawn)	2.84%
O=C(COC(=O)Cc1ccc(Cl)cc1Cl)NCc1ccco1	-1.41%
Cc1ccc(C(=O)N[C@H](C(=O)N2CCN(c3ncccn3)CC2)C(C)C)cc1	-3.29%
C[C@H]1CN([C@@H](C)CO)S(=O)(=O)c2ccc(-c3cccc(F)c3)cc2O[C@@H]1CN(C)C	-5.98%
O=C(O)C1=C(C(=O)O)C2CCC1C2	19.1% (active)
O=C(c1ccccc1)N1CCN(c2cc(-c3ccccc3)nc3cc(-c4cccc(Cl)c4)nn23)CC1	-2.44%
O=C(NCc1nnnn1-c1ccc(Cl)cc1)c1ccc([N+](=O)[O-])o1	-12%
CCCCN1CC(C)(C)[C@H](CC(=O)Nc2ccc(Br)cc2)C1=O	-7.25%
